From PubChem BioAssay AID1259349 (Broad Institute, 2017)
Where “and” joins values, the source holds several entries; their conditions need not be identical. Identical values can stand only once. Out of some 17,000 compounds screened, about 1,100 (6.5%) were called active. This is one part of a sample in which actives are shown more often than they occur.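 The calls were made as follows: active = z-score of -3 or lower, meaning strong loss of probe binding signal; inactive = the rest.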 More than one record can exist for a structure, and the calls need not agree.

These compounds were tested against Insulin-degrading enzyme (Homo sapiens) (UniProt P14735) (assay: displacers of FL-6b probe from IDE – biochemical, fluorescence anisotropy, probe displacement, primary screen (AID 1259349;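 also: His-tagged human IDE residues 42-1019 made in E. coli with 30 nM FL-6b probe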)). Details: purified IDE, FL-6b probe fluorescence polarization; at 20 µM; stronger effect = lower value.
Chain of Insulin-degrading enzyme (Homo sapiens) (P14735 42-1019 limits assumed): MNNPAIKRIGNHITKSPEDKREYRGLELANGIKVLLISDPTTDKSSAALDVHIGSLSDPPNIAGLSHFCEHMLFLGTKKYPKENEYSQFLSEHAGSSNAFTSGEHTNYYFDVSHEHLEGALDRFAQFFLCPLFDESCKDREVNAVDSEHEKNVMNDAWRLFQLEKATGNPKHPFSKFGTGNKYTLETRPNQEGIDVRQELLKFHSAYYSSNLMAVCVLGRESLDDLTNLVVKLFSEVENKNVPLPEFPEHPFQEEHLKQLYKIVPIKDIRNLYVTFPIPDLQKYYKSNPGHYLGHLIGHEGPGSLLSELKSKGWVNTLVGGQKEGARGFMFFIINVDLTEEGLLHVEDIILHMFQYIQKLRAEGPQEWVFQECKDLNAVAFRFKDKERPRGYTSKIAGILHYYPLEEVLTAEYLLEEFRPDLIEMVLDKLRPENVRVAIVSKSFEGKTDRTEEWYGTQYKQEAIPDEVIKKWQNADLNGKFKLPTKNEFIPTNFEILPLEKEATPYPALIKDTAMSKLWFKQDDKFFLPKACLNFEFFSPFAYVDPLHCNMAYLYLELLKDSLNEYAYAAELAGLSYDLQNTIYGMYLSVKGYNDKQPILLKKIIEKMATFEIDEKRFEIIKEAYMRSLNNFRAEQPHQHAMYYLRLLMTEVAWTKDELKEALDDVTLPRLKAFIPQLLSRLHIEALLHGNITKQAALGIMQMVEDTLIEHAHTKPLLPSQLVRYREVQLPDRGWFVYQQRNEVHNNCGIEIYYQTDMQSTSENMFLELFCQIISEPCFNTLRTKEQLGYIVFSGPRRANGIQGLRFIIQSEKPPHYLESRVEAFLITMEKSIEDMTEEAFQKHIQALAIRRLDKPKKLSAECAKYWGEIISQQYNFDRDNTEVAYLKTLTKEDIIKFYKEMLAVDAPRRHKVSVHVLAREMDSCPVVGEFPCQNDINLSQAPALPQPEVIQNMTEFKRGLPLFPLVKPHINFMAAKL

Row | Structure (SMILES) | z-score
1 | O=C(Nc1ccc(F)cc1)N1CCCCN2[C@H](CO)[C@H](c3ccc(C#Cc4ccccc4)cc3)[C@H]2C1 | -0.00774 (inactive)
2 | CC(=O)NC[C@H]1[C@@H](c2ccc(C#CC(C)C)cc2)[C@@H](CO)N1Cc1ccccn1 | -1.78 (inactive)
3 | Cn1cnc(S(=O)(=O)N2C[C@@H]3N[C@H](C2)C3c2ccc(/C=C/c3ccccc3)cc2)c1 (some centres not stated) | -1.85 (inactive) and -5.13 (active)
4 | N#Cc1cccc(-c2ccc3c(c2)[C@H]2[C@H](CCN2Cc2ccc4c(c2)OCO4)[C@@H](CO)N3)c1 | 1.22 (inactive)
5 | Cc1cccc(-c2ccccc2[C@@H]2[C@H](C#N)N(c3ncc(-c4ccccc4)s3)[C@H]2CO)c1 | 4.05 (inactive)
6 | Cc1noc(C)c1S(=O)(=O)N(C)C[C@H]1Oc2ccc(N(C)C)cc2C(=O)N([C@H](C)CO)C[C@@H]1C | -1.17 (inactive)
7 | O=C(C1CCOCC1)N1CC(=O)N2[C@H](CO)[C@H](c3ccc(C#Cc4cccc(F)c4)cc3)[C@H]2C1 | -19.3 (active)
8 | O=C(c1cnccn1)N1CC(=O)N2[C@H](C1)[C@H](c1ccc(/C=C/c3ccccc3)cc1)[C@@H]2CO | -7.53 (active)
9 | CO[C@H](CN(C)C(=O)c1cnccn1)[C@@H](C)CN([C@@H](C)CO)S(=O)(=O)c1ccccc1 | 1.89 (inactive)
10 | O=S(=O)(c1ccccc1)N1CCCCN2[C@H](C1)[C@H](c1ccc(-c3ccccc3)cc1)[C@@H]2CO | 2.36 (inactive)
11 | O=C(c1ccccc1)N1CC(=O)N2[C@@H](CO)[C@H](c3ccc(C#CCC4CCCC4)cc3)[C@@H]2C1 | 0.717 (inactive)
12 | O=S(=O)(c1ccccc1)N1C[C@@H]2[C@H](c3ccccc31)[C@H](CO)N2Cc1ccccn1 | 2.16 (inactive)
13 | CCCNC(=O)N1CC(=O)N2[C@H](C1)[C@@H](c1ccc(C#Cc3ccccc3)cc1)[C@@H]2CO | -4.24 (active)
14 | CC(=O)N1CCCCN2[C@H](C1)[C@@H](c1ccc(-c3ccc(F)cc3)cc1)[C@@H]2CO | 0.352 (inactive)
15 | O=C(C1CCC1)N1CC(=O)N2[C@H](C1)[C@@H](c1ccc(-c3ccccc3F)cc1)[C@@H]2CO | -10.1 (active)
16 | CN(C)CC(=O)N1CC2(C1)[C@H](c1ccccc1)[C@H](CO)N2C(=O)C1CC1 | -1.06 (inactive)
17 | O=C(c1cnccn1)N1CC(=O)N2[C@H](C1)[C@@H](c1ccc(C3=CCCCC3)cc1)[C@@H]2CO | 0.336 (inactive)
18 | COc1cccc(NC(=O)N2[C@@H]3CNC[C@H]2C3c2ccc(-c3ccncc3)cc2)c1 (some centres not stated) | 0.421 (inactive) and 0.471 (inactive)
19 | COc1cccc(-c2ccc(C3[C@H]4CNC[C@@H]3N4C(=O)Nc3ccc(F)cc3)cc2)c1 (some centres not stated) | -0.759 (inactive) and -1.81 (inactive)
20 | CCCC#Cc1ccc([C@H]2[C@@H](CO)N3C(=O)CN(C(=O)c4ccncc4)C[C@H]23)cc1 | 0.281 (inactive)
21 | N#C[C@@H]1[C@H](c2ccccc2-c2ccccc2F)[C@@H](CO)N1C(=O)c1ccccn1 | -0.079 (inactive)

Row | Structure (SMILES) | z-score
22 | C[C@@H]1CC(=O)N[C@H](c2ccccc2)C/C=C\C[C@H](c2ccccc2)NC1=O | 1.16 (inactive)
23 | C[C@@H]1CN([C@H](C)CO)C(=O)c2cc(NC(=O)NC3CCCCC3)ccc2O[C@@H]1CN(C)S(C)(=O)=O | 0.86 (inactive)
24 | O=C(C1CCCCC1)N1CC(=O)N2[C@H](CO)[C@H](c3ccc(Br)cc3)[C@H]2C1 | 2.21 (inactive)
25 | CC(C)C#Cc1ccc([C@H]2[C@H](CO)N3CCCCN(C(=O)NC(C)C)C[C@@H]23)cc1 | 0.103 (inactive)
26 | O=C1CCCCn2nncc2COC[C@@H](Cc2ccccc2)N1 | 0.104 (inactive)
27 | CCS(=O)(=O)NCC[C@H]1CC[C@@H](NC(=O)Nc2cc(Cl)cc(Cl)c2)[C@@H](CO)O1 | 2.83 (inactive)
28 | O=C(C1CCCC1)N1CC(=O)N2[C@H](CO)[C@H](c3ccc(Br)cc3)[C@@H]2C1 | 1.85 (inactive)
29 | CCCN1C[C@@H](C)[C@@H](OC)CN(C)C(=O)c2cc(NC(=O)C3CCC3)ccc2OC[C@H]1C | -0.201 (inactive)
30 | COc1ccc(-c2ccc([C@@H]3[C@@H](C#N)N(C(=O)C4CCC4)[C@@H]3CO)cc2)cc1 | 4.33 (inactive)
31 | O=C(CN1CCOCC1)N1CCCCN2[C@@H](CO)[C@H](c3ccc(-c4ccccc4)cc3)[C@@H]2C1 | -0.926 (inactive)
32 | O=C(CC1CC1)N1CC(=O)N2[C@H](CO)[C@H](c3ccc(C#Cc4ccc(F)cc4)cc3)[C@@H]2C1 | 3.38 (inactive)
33 | COc1ccc2c3c([nH]c2c1)[C@H](CO)N(C(C)=O)CC31CN(S(=O)(=O)c2cccs2)C1 | 0.716 (inactive)
34 | CCCC#Cc1ccc([C@H]2[C@H]3CN(Cc4cncnc4)CCCCN3[C@H]2CO)cc1 | 1.82 (inactive)
35 | COc1ccc(C#Cc2ccc([C@H]3[C@@H](CO)N4CCCCN(C(=O)Nc5ccccc5)C[C@H]34)cc2)cc1 | 4.38 (inactive)
36 | O=C(CN1CCOCC1)N1C[C@@H]2N[C@H](C1)C2c1ccc(-c2ccncc2)cc1 (some centres not stated) | 0.193 (inactive)
37 | Cc1cccc(-c2ccc(C3[C@H]4CNC[C@@H]3N4S(=O)(=O)c3ccccc3F)cc2)c1 (some centres not stated) | 5.33 (inactive) and 3.85 (inactive)
38 | C[C@@H]1COCc2cn(nn2)CC[C@H](C)C(=O)N1 | 0.508 (inactive)
39 | COc1ccc(-c2ccc3c(c2)[C@@H]2[C@@H](CCN2C(=O)c2cccc(F)c2)[C@H](CO)N3)cc1 | 1.25 (inactive)
40 | CCN(C[C@H]1[C@H](c2ccc(-c3ccccc3)cc2)[C@H](CO)N1CC1CC1)C(C)=O | 2.55 (inactive)
41 | Cc1ccccc1S(=O)(=O)N1C[C@H](O)COC[C@H]2O[C@H](CC(=O)N3CCCCC3)CC[C@@H]21 | -0.576 (inactive)
42 | O=C(C1CC1)N1CC(=O)N2[C@H](CO)[C@@H](c3ccc(-c4ccccc4F)cc3)[C@@H]2C1 | -6.21 (active)
